In experiment [1] the target is Glucocorticoid receptor (Homo sapiens) (UniProt P04150). Put plainly: GR-GFP Redistribution (AID 450;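 active = compounds whose dose series gives a full or clear partial fitted curve of increased nuclear translocation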; note: potency is the fitted concentration of half-maximal effect). The conditions noted are these: U2OS GR-GFP nuclear translocation, laser cytometry, 2 h.
In experiment [2] the target is Mitogen-activated protein kinase 10 (Mus musculus) (UniProt Q61831). As to the kind of experiment: JNK3 AlphaScreen Assay (AID 530; active = well fitted curve in either direction with a large enough effect, not every such curve was filed as active;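 note: kinase came from lysate of stimulated human HepG2 cells; signal reports phosphorylation of biotinylated GST-cJun 1-79 at Ser73 with 10 µM ATP; % is set by controls: 0 for no effect and ±100 for the full control effect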). Put shortly:
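qHTS titrations with 15 min compound pre-incubation before adding ATP (10 uM final). Read-out: AlphaScreen of Ser73-phosphorylated biotin-GST-cJun using HepG2 lysate JNK3 activated by IL-1β and TNFα.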

Experiment [3] addresses Cytochrome P450 3A4 (Homo sapiens) (UniProt P08684). As to the kind of experiment: qHTS Assay for Inhibitors and Substrates of Cytochrome P450 3A4 (AID 884; active = well fitted curve in the direction sought with a large enough effect; an effect the other way counts as inactive or inconclusive; note: potency is the fitted concentration of half-maximal effect; nearly all actives have a fitted effect of over 50% in size). Put shortly:
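Luminescent readout of luciferin produced by CYP3A4 (20 nM) dealkylation of Luciferin-PPXE, 25 uM (its KM). NADPH-driven reaction ran 60 min at RT after 10 min compound preincubation; data scaled to 57 uM ketoconazole as 100% inhibition.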
For orientation: Quantitative high-throughput screening tests each substance at several concentrations.

Experiment [4] shares this target. As to the kind of experiment: qHTS Assay for Activators of Cytochrome P450 3A4 (AID 885; active = well fitted curve in the direction sought with a large enough effect; an effect the other way counts as inactive or inconclusive; note: nearly all actives have a fitted effect of over 65% in size). Put shortly:
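CYP3A4 activity: Luciferin-PPXE O-dealkylation, 25uM substrate, 200mM KPO4, RT throughout. Read-out is luciferase luminescence; higher values reflect activation.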

In experiment [5] the target is Ubiquitin carboxyl-terminal hydrolase 1 (Homo sapiens) (UniProt O94782). As to the kind of experiment: Inhibitors of USP1/UAF1: Pilot qHTS (AID 504865; active = well fitted curve in the direction sought with a large enough effect; an effect the other way counts as inactive or inconclusive; note: nearly all actives have a fitted effect of over 35% in size; note: potency is the fitted concentration of half-maximal effect). Put shortly:
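Deubiquitinase activity followed as kinetic rhodamine fluorescence release from 150 nM Ub-Rho. 1 nM USP1/UAF1 with compound, after 15 min room-temperature preincubation, in HEPES pH 7.8 buffer containing TCEP, EDTA, BSA and Tween-20.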

Experiment [6] in a line: qHTS for Inhibitors of the Functional Ribonucleoprotein Complex (vRNP) of Lassa (LASV) Arenavirus: LASV Primary Screen - GLuc reporter signal (AID 1347082; calls by dose curve; tested in HEK293 reporter line; note: % is set by controls: 0 for no effect and ±100 for the full control effect; nearly all actives have a fitted effect of over 60% in size).
A short description of experiment [7]: qHTS for Inhibitors of the Functional Ribonucleoprotein Complex (vRNP) of Lassa (LASV) Arenavirus: Viability assay - alamar blue signal for LASV Primary Screen (AID 1347083; calls by dose curve; tested in HEK293 reporter line; note: % is set by controls: 0 for no effect and ±100 for the full control effect; nearly all actives have a fitted effect of over 80% in size).
The nature of experiment [8]: qHTS for Inhibitors of the Functional Ribonucleoprotein Complex (vRNP) of Lymphocytic Choriomeningitis Arenaviruses (LCMV): Viability assay - alamar blue signal for LCMV Primary Screen (AID 1347085; calls by dose curve; tested in HEK293 reporter line; note: % is set by controls: 0 for no effect and ±100 for the full control effect; nearly all actives have a fitted effect of over 80% in size).
The target of experiment [9] is Nucleoprotein (Lymphocytic choriomeningitis virus (strain Armstrong)) (UniProt P09992). As to the kind of experiment: qHTS for Inhibitors of the Functional Ribonucleoprotein Complex (vRNP) of Lymphocytic Choriomeningitis Arenaviruses (LCMV): LCMV Primary Screen - GLuc reporter signal (AID 1347086). Note: % is set by controls: 0 for no effect and ±100 for the full control effect; nearly all actives have a fitted effect of over 70% in size.
Nucleoprotein (Lymphocytic choriomeningitis virus (strain Armstrong)), sequence (P09992 whole entry, looked up): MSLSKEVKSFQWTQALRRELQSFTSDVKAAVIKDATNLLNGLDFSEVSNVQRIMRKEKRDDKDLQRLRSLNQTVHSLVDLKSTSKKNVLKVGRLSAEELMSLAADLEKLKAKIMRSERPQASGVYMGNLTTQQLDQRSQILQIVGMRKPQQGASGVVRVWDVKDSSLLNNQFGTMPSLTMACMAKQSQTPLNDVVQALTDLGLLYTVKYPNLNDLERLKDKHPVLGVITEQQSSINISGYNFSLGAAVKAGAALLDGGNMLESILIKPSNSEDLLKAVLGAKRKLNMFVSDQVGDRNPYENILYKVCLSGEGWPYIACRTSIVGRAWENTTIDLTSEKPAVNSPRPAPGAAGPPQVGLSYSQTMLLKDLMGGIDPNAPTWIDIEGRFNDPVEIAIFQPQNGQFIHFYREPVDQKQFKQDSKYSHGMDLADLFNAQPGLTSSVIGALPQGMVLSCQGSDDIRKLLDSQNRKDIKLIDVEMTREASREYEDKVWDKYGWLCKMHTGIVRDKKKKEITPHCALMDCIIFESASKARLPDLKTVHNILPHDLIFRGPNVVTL
The nature of experiment [10]: Counterscreen qHTS for small molecule stabilizers of the endoplasmic reticulum resident proteome: GLuc-NoTag assay (AID 1508627; active = well fitted curve in the direction sought with a large enough effect; an effect the other way counts as inactive or inconclusive;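 note: SH-SY5Y cells given compound then 100 nM thapsigargin to empty ER calcium; 0% = thapsigargin alone and -100% = DMSO vehicle control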). The method, boiled down:
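Counterscreen line: SH-SY5Y-GLuc-NoTag cells, treated with compound 19 hr before a 4 hr, 100 nM thapsigargin calcium depletion. Secreted Gaussia luciferase in the medium was measured by luminescence after coelenterazine was added (0.07x final), with cells unlysed.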
On the technique in general: Counterscreens check selectivity or assay interference.

A short description of experiment [11]: Cell Viability qHTS for small molecule stabilizers of the endoplasmic reticulum resident proteome (AID 1508629; active = well fitted curve in the direction sought with a large enough effect; an effect the other way counts as inactive or inconclusive;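 note: human SH-SY5Y neuroblastoma cells carrying the GLuc-SERCaMP reporter; compound exposure about 46 h in total before the viability read; % is set by controls: 0 for no effect and ±100 for the full control effect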). The settings on record: cell viability counter-screen, 100 nM thapsigargin for final 4 h.
Experiment [12] can be described thus: Confirmation and Secondary Assay for Modulators of Hemoglobin Beta Chain Splicing at IVS2 705 locus (AID 930; active = well fitted curve in the direction sought with a large enough effect; an effect the other way counts as inactive or inconclusive;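 note: HeLa cells stably expressing the EGFP-705 splicing reporter; GFP fluorescence per well restored by corrected splicing of the IVS2-705 intron in EGFP; % of control where 0% means no effect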). The method, boiled down: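 Secondary splice-site specificity test uses HeLa expressing CMV-driven EGFP interrupted by IVS2-705; cells were treated 2 days at 37C with 500 nM antisense PNA as positive control.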
Experiment [13] in a line: qHTS Assay for Lipid Storage Modulators (AID 1519). The conditions noted are these: Drosophila S3 cells, BODIPY lipid droplet/cell ratio, laser cytometry, cells loaded with oleic acid. The method, boiled down: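 Cells seeded at 5,000 per well were treated with compounds over a concentration series and loaded with oleic acid (400 uM, as added). Lipid droplet fluorescence (488 nm excitation, 500-530 nm channel) was read by laser-scanning cytometry and normalized to 20 uM Triacsin C.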

Experiment [14] in a line: Primary qHTS for small molecule stabilizers of the endoplasmic reticulum resident proteome: Secreted ER Calcium Modulated Protein (SERCaMP) assay (AID 1508630; active = well fitted curve in the direction sought with a large enough effect; an effect the other way counts as inactive or inconclusive; note: % is set by controls: 0 for no effect and ±100 for the full control effect). Put shortly:
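The SH-SY5Y reporter protocol was run at 3 concentrations up to 38.3 uM (primary) or 11 concentrations (follow-up): 16 h compound, 100 nM thapsigargin for 4 h, then extracellular luciferase luminescence.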

Experiment [15] deals with Alpha-galactosidase (Coffea arabica) (UniProt Q42656). Put plainly: Counterscreen for Glucocerebrosidase Inhibitors: qHTS Assay for Coffee Bean alpha-Galactosidase at pH 4.5 (AID 957; active = well fitted curve in the direction sought with a large enough effect; an effect the other way counts as inactive or inconclusive;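 note: plate controls were enzyme alone for no effect and no enzyme for full effect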). The method, boiled down: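 Enzyme is added first (2 nM final), then compounds titrated from 0.7 nM to 77 uM, then 80 uM 4-methylumbelliferyl alpha-D-galactopyranoside; after 20 min at room temperature a pH 10 NaOH/glycine stop precedes fluorescence reading at 365/440 nm.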
Alpha-galactosidase (Coffea arabica), sequence (Q42656 whole entry, looked up): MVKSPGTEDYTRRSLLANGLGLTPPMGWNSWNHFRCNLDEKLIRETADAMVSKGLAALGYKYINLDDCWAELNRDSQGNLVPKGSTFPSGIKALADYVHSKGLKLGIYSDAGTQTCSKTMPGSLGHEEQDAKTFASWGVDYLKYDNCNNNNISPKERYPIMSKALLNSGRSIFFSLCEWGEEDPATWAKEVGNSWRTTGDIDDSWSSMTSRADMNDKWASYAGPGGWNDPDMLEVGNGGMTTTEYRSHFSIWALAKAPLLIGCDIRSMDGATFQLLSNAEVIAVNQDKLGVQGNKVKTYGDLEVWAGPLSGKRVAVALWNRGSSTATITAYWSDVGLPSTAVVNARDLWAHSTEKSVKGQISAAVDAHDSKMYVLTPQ

Experiment [16] has the same target. Put plainly: Counterscreen for Glucocerebrosidase Inhibitors: qHTS Assay for Coffee Bean alpha-Galactosidase at pH 5.9 (AID 998; active = well fitted curve in the direction sought with a large enough effect; an effect the other way counts as inactive or inconclusive;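 note: plate controls were uninhibited enzyme for no effect and no-enzyme basal signal for full effect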). The method, boiled down:
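Fluorogenic 4-MU substrate hydrolysis, 80 uM substrate and 2 nM coffee bean alpha-galactosidase, pH 5.9 citrate buffer, 20 min at room temperature, then NaOH/glycine stop. Titration 0.7 nM–77 uM, normalized to no-enzyme and enzyme controls, AC50 via Hill equation.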

A short description of experiment [17]: Validation screen for inhibitors of Lassa infection (AID 463096). Note: % is set by controls: 0 for no effect and ±100 for the full control effect.
A short description of experiment [18]: Inducers of the Endoplasmic Reticulum Stress Response (ERSR) in human glioma: Validation (AID 504836; active = well fitted curve in the direction sought with a large enough effect; an effect the other way counts as inactive or inconclusive; note: 0% is about no effect). Put shortly:
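ERSR induction read as luciferase luminescence (Bright-Glo, 10 min at room temperature) in stably transfected human U87-MG glioma cells exposed to compounds for 16 h, using GRP78 as sensor.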

A short description of experiment [19]: Primary qHTS for Huh7 cytotoxicity: counterscreen for inhibitors of MERS-S pseudotyped particle cell entry (AID 1479147). Note: % is set by controls: 0 for no effect and ±100 for the full control effect. The settings on record: outcome: dose series up to 57.1 µM unless noted.
Experiment [20] is described as follows: Primary qHTS for inhibitors of MERS-S pseudo-typed particle cell entry (AID 1479149). Note: nearly all actives have a fitted effect of over 60% in size.
Experiment [21] can be described thus: Primary qHTS for Vero E6 cytotoxicity: counterscreen for inhibitors of SARS-S pseudo-typed particle cell entry (AID 1479150). The settings on record: outcome: dose series up to 57.1 µM unless noted.
The nature of experiment [22]: Cytotoxicity counterscreen for inhibitors of SARS-CoV-2 cell entry (AID 1645845). Note: nearly all actives have a fitted effect of over 50% in size. The method, boiled down:
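ATP-content luminescence (ATPLite 1step, 15 min RT) read after 48 h compound exposure of Expi293F cells stably expressing human ACE2; normalized to cells-only wells and media-only wells.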

Results filed as inconclusive are left out. Activity calls are given as the source filed them. Unless noted, calls come from the whole dose curve. Bounds are passed on as bounds.

Cytochrome P450 3A4 (Homo sapiens), sequence (P08684 whole entry, looked up): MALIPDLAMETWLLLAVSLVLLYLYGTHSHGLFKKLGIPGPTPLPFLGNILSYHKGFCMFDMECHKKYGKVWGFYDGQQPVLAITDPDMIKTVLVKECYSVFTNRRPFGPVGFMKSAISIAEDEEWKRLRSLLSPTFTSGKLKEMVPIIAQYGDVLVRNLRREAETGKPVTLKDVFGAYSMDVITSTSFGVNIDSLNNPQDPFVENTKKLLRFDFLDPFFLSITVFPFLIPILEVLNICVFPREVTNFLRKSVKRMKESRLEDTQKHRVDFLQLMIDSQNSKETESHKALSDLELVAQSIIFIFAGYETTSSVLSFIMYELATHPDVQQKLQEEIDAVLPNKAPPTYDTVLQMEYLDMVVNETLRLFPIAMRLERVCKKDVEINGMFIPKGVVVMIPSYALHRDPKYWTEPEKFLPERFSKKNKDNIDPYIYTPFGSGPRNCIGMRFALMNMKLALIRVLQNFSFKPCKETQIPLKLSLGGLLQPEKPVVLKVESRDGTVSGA
Ubiquitin carboxyl-terminal hydrolase 1 (Homo sapiens), sequence (O94782 whole entry, looked up): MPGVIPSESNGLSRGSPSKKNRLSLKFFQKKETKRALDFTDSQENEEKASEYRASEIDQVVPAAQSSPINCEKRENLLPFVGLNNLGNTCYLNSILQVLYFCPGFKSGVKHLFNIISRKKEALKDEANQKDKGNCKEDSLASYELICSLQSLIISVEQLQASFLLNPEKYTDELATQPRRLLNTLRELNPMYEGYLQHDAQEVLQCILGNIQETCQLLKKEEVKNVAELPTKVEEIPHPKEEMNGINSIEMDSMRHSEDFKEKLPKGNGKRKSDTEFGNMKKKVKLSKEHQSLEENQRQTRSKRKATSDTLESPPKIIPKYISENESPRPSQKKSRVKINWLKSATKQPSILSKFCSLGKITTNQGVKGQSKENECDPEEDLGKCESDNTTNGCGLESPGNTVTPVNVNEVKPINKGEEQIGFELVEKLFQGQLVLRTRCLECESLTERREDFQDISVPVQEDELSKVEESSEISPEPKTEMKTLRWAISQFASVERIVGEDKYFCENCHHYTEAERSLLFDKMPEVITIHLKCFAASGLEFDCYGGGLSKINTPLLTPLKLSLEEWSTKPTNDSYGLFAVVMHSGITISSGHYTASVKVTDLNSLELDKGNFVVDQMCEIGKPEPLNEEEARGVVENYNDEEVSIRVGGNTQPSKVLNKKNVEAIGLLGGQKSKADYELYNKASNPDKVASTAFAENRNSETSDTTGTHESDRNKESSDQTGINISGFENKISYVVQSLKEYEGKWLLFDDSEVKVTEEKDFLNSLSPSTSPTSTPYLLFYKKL
Glucocorticoid receptor (Homo sapiens), sequence (P04150 whole entry, looked up): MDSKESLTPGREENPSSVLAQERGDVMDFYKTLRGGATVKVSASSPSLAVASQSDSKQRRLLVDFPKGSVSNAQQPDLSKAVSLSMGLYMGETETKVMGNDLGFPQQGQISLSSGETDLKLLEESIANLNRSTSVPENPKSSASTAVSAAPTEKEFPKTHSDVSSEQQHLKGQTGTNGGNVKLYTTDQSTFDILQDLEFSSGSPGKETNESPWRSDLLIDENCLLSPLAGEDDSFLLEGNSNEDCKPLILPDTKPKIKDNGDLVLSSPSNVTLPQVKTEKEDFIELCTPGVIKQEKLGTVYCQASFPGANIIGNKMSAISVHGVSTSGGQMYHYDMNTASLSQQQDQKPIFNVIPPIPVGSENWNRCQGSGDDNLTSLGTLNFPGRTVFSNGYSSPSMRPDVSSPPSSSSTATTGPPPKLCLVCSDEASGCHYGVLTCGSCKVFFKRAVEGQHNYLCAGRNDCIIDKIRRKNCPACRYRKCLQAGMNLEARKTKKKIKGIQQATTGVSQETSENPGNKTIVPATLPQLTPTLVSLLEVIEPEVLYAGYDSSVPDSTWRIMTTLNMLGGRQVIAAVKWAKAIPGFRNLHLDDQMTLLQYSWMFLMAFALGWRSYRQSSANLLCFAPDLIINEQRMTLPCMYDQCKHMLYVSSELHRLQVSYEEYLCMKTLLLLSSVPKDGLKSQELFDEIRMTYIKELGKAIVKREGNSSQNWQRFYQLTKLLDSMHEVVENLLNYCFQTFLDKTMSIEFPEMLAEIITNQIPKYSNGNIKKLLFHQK

Take `CCCOc1ccc2[nH]cc(C3=CCNCC3)c2n1`: the Potency in [1] was > 46 µM (inactive); in experiment [3], 2.51 µM (active). The compound was classed as inactive in experiment [2]. The Potency entry in experiment [4], in [5], in experiment [6], in experiment [7], in experiment [8] and in experiment [9] was “inactive” each time. In addition, the Potency entry in [10] was “inactive”. Further, the max response in experiment [11] is 2.34% (inactive).
As to `CN1CC(CO)=C[C@H]2c3cccc4[nH]cc(c34)C[C@H]21`, the Potency result in experiment [4], in [6], in experiment [7], in experiment [8] and in [9] was “inactive” in each case. In addition, the outcome in [12] was inactive. The activity change, negative = inhibition in experiment [13] (at 57.5 µM (top of the series)) was 6.54% (inactive). Also, the max response in experiment [13] (measured here: cell count channel max response) turned out to be 8.91%; in [13] (measured here: lipid channel max response), 13%. Moreover, the Potency in [5] was 50.1 µM (active).
As to `CC1(C)OC1COc1c2occc2cc2ccc(=O)oc12` (centres undefined), the Potency result in experiment [6], in experiment [7], in experiment [8], in experiment [9] and in [14] was “inactive” in each case.
For `C[N+]1(CCCCC[N+]2(C)CCCC2)CCCC1`, the compound was classed as inactive in experiment [15], in experiment [16], in experiment [18], in [19] and in experiment [21]. In addition, the Potency entry in experiment [17], in [6], in experiment [7], in experiment [8], in [9] and in experiment [20] was “inactive” each time. Moreover, in [22], the Potency result is “inactive”.
With `O=[N+]([O-])c1c(Cl)cccc1-c1c[nH]cc1Cl`, the Potency entry in experiment [6], in experiment [7], in experiment [8] and in experiment [9] was “inactive” throughout. Also, the call in [19] and in experiment [21] was inactive.

The record behind these values is PubChem BioAssay (NCATS).
